Compound activity (PubChem)
The list is a sample of the results.
HT1080 IDH1KD tx = kills HT-1080 cells with IDH1 knockdown; AID 686971; Potency, µM (doses to about 46.1 µM), for inactives: at the top dose activity, negative = toxicity, hits mostly cytotoxic; HT-1080 IDH1 knockdown viability, ATP luminescence, 48 h; 360,000 compounds, 2% hits;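 further: potency means the concentration at half of the fitted maximal effect; 0% = DMSO wells and -100% = cell-free medium wells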
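IDH1KD HT-1080 cells, 750/well, RPMI + 5% FBS; compound pinned after 2 h settling; 48 h, 37 °C; CellTiter-Glo luminescence; % activity normalised to DMSO and no-cell wells; curves fitted, classed by r2 and efficacy.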
HT1080-NT tox = kills 2HG-producing HT-1080-NT fibrosarcoma cells; HT-1080-NT fibrosarcoma viability, CellTiter-Glo ATP luminescence, 48 h; AID 686970; 360,000 compounds, 1.6% hits; Potency, µM (highest dose often 46.1 µM), without a hit: at the highest dose activity, negative = less viability, usual class: cytotoxic;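 further: NT is the 2HG producing partner of a matched IDH1 knockdown line; potency means the concentration at half of the fitted maximal effect; 0% = DMSO-treated cells and -100% = media-only wells without cells; nearly all actives have a fitted effect of over 55% in size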
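Toxicity toward the 2HG-producing NT line was scored as %Activity, normalised to DMSO and no-cell wells, from CellTiter-Glo luminescence after 48 hours' treatment.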
ATXN2 expr inh = ATXN2 expression inhibition; Potency, µM (titrated, usually from 57 µM), for the others: top-dose activity change, negative = inhibition, usual class: inhibitors; AID 1745845; 360,000 compounds, 0.72% hits; HEK-293 ATXN2-luciferase reporter, luminescence, 24 h; further: potency means the concentration at half of the fitted maximal effect; on the % scale 0 is the no-effect control and ±100 the full control effect; nearly all actives have a fitted effect of over 55% in size
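qHTS (up to 57 uM final) was run with 24 h compound exposure of reporter cells at 37 °C. Each well was multiplexed: SteadyGlo luminescence measured ATXN2-luciferase expression after a fluorogenic Gly-Phe-AFC viability readout (25 uM final).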
KB-3-1 tox = KB-3-1 parental cell cytotoxicity | KB-3-1 viability, CellTiter-Glo ATP luminescence, 72 h | Potency, µM (series often up to 46.1 µM), hits mostly cytotoxic | 400,000 compounds, 1.4% hits; further: potency means the concentration at half of the fitted maximal effect; on the % scale 0 is the no-effect control and ±100 the full control effect; nearly all actives have a fitted effect of over 60% in size
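Luminescent ATP read-out (CellTiter-Glo) measures survival of drug-naive KB-3-1 cells after 72 h compound exposure at 37 °C. Titration series was screened from lowest to highest concentration, with DMSO vehicle plates as background controls.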
KB-V1 cytotox = KB-V1 MDR subline cytotoxicity. 400,000 compounds, 3.4% hits. AID 1347076. KB-V1 MDR cells viability, CellTiter-Glo, 72 h. Potency, µM (highest dose often 46.1 µM), hits mostly cytotoxic; further: potency means the concentration at half of the fitted maximal effect; on the % scale 0 is the no-effect control and ±100 the full control effect; nearly all actives have a fitted effect of over 60% in size
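Readout: CellTiter-Glo luminescence, 10 min after addition. Cells: KB-V1 MDR subline, 72 h at 37 degrees C with compound. Analysis: corrected, normalized data fitted to concentration-effect curves.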
S2 tox = cell viability loss in ATXN counter-screen. S2 cells (HEK-293 line with an ATXN2-luciferase reporter) viability, CellTiter-Fluor protease fluorescence, 24 h. Potency, µM (titrated, usually from 56.7 µM), hits mostly cytotoxic. 400,000 compounds, 0.49% hits. AID 651635; further: potency means the concentration at half of the fitted maximal effect; nearly all actives have a fitted effect of over 40% in size
SK-N-SH 3D tox = kills SK-N-SH neuroblastoma spheroids in orthogonal 3D test; shares compounds with ATXN2 expr inh; SK-N-SH 3D spheroid viability, PI/Hoechst imaging, 72 h; Potency, µM (top dose mostly 30.7 µM), most hits filed as inhibitors; 65 compounds, 70% hits; AID 1347135
SJ-GBM2 3D tox = reduced viability of SJ-GBM2 3D spheroids, orthogonal test; shares compounds with ATXN2 expr inh; SJ-GBM2 3D spheroid viability, PI/Hoechst imaging, 72 h; Potency, µM (series often up to 30.7 µM), most hits filed as inhibitors; 65 compounds, 80% hits
Daoy spheroid = reduced viability of Daoy 3D spheroids, orthogonal test; Potency, µM (top dose mostly 30.7 µM), usual class: inhibitors; Daoy 3D spheroid viability, PI/Hoechst imaging, 72 h; AID 1347137; 65 compounds, 50% hits; shares compounds with ATXN2 expr inh
TC32 3D casp = TC32 spheroid caspase-3/7 activation, orthogonal screen | shares compounds with ATXN2 expr inh | TC32 3D spheroids, caspase-3/7 fluorescence imaging, 24 h | Potency, µM (highest dose often 30.7 µM), most hits filed as inhibitors | 65 compounds, 30% hits | AID 1347138
TC32 3D tox = TC32 3D spheroid viability loss; shares compounds with ATXN2 expr inh; TC32 3D spheroid viability, PI/Hoechst imaging, 72 h; Potency, µM (series often up to 30.7 µM), most hits filed as inhibitors; 65 compounds, 60% hits; AID 1347139
MG63 3D tox = reduced viability of MG-63 (6-TG R) 3D spheroids, orthogonal test; shares compounds with ATXN2 expr inh; MG-63 (6-TG R) 3D spheroid viability, PI/Hoechst imaging, 72 h; Potency, µM (top dose mostly 30.7 µM), hits mostly inhibitors; 65 compounds, 50% hits; AID 1347140
RD 3D tox = kills RD rhabdomyosarcoma spheroids in orthogonal 3D test. shares compounds with ATXN2 expr inh. RD rhabdomyosarcoma 3D spheroid viability, PI/Hoechst imaging, 72 h. Potency, µM (doses to about 30.7 µM), hits mostly inhibitors. 65 compounds, 50% hits. AID 1347141
* = called active by the depositor; i = inactive; ? = inconclusive; . = not tested or not shown. The call rests on the fitted dose curve; in most records, active means well fitted curve in the direction sought with a large enough effect; inconclusive means small, poorly fitted or top-dose-only effect, or another doubt; inactive means no such curve, though single readings can be large; an effect the other way counts as inactive or inconclusive.

SMILES | HT1080 IDH1KD tx | HT1080-NT tox | ATXN2 expr inh | KB-3-1 tox | KB-V1 cytotox | S2 tox | SK-N-SH 3D tox | SJ-GBM2 3D tox | Daoy spheroid | TC32 3D casp | TC32 3D tox | MG63 3D tox | RD 3D tox
CN(C)/N=N/c1nc[nH]c1C(N)=O | . | . | -27.0% | . | . | i | i | ? | i | i | i | i | i
CC(C)[C@H](NC(=O)c1ccc(Cl)cc1)C(=O)Nc1cccc(S(=O)(=O)N2CCOCC2)c1 | 0.4% | 9.1% | . | i | i | i | . | . | . | . | . | . | .
Cc1ccc(C(=O)Nc2cccc(C(=O)O)c2)cc1S(=O)(=O)N1CCOCC1 | 0.0% | 6.2% | ? | i | i | i | . | . | . | . | . | . | .
COc1ccccc1-n1c(SCC(=O)NCc2ccc3c(c2)OCO3)nc2cc([N+](=O)[O-])ccc21 | -14.5% | -23.0% | -12.6% | i | i | i | . | . | . | . | . | . | .
